Results as given in PubChem BioAssay (NCATS).
Records with an inconclusive call do not appear. Activity calls are given as the source filed them. Unless noted, calls follow the shape of the dose curve; as a rule, active = well fitted curve in the direction sought with a large enough effect; inconclusive = small, poorly fitted or top-dose-only effect, or another doubt; inactive = no such curve, though single readings can be large; an effect the other way counts as inactive or inconclusive.

Tests used:
[1] = target: Alpha-galactosidase (Coffea arabica) (UniProt Q42656); assay: Counterscreen for Glucocerebrosidase Inhibitors: qHTS Assay for Coffee Bean alpha-Galactosidase at pH 4.5 (AID 957); also: series mostly up to about 77 µM
In short: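 AC50 values derive from Hill-equation modeling of concentration-response data, normalized to no-enzyme and full-activity controls. The pH 4.5 citrate assay used 2 nM coffee bean enzyme and 80 uM fluorogenic substrate for 20 min.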

[2] = target: Alpha-galactosidase (Coffea arabica) (UniProt Q42656); assay: Counterscreen for Glucocerebrosidase Inhibitors: qHTS Assay for Coffee Bean alpha-Galactosidase at pH 5.9 (AID 998)
In short: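 Green coffee bean enzyme (2 nM) with 4-methylumbelliferyl alpha-D-galactopyranoside (80 uM) in 50 mM citric acid, 0.005% Tween-20, pH 5.9, 20 min at room temperature; compounds 0.7 nM–77 uM. Stopped at pH 10, fluorescence Ex365/Em440; Hill-fit AC50.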

[3] = Validation screen for inhibitors of Lassa infection (AID 463096; calls by dose curve)
[4] = Inducers of the Endoplasmic Reticulum Stress Response (ERSR) in human glioma: Validation (AID 504836)
In short: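 Stably transfected U87-MG glioma cells carrying a GRP78-based luciferase sensor; 16 h compound incubation. Luminescence end-point read 10 min after Bright-Glo addition at room temperature.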

[5] = qHTS for Inhibitors of the Functional Ribonucleoprotein Complex (vRNP) of Lassa (LASV) Arenavirus: LASV Primary Screen - GLuc reporter signal (AID 1347082; calls by dose curve; tested in HEK293 reporter line; also: series mostly up to about 57 µM; nearly all actives have a fitted effect of over 60% in size)
[6] = qHTS for Inhibitors of the Functional Ribonucleoprotein Complex (vRNP) of Lassa (LASV) Arenavirus: Viability assay - alamar blue signal for LASV Primary Screen (AID 1347083; calls by dose curve; tested in HEK293 reporter line; also: series mostly up to about 57 µM; nearly all actives have a fitted effect of over 80% in size)
[7] = qHTS for Inhibitors of the Functional Ribonucleoprotein Complex (vRNP) of Lymphocytic Choriomeningitis Arenaviruses (LCMV): Viability assay - alamar blue signal for LCMV Primary Screen (AID 1347085; calls by dose curve; tested in HEK293 reporter line; also: series mostly up to about 57 µM; nearly all actives have a fitted effect of over 80% in size)
[8] = target: Nucleoprotein (Lymphocytic choriomeningitis virus (strain Armstrong)) (UniProt P09992); assay: qHTS for Inhibitors of the Functional Ribonucleoprotein Complex (vRNP) of Lymphocytic Choriomeningitis Arenaviruses (LCMV): LCMV Primary Screen - GLuc reporter signal (AID 1347086; calls by dose curve; also: series mostly up to about 57 µM; nearly all actives have a fitted effect of over 70% in size)

Measured: Potency

Alpha-galactosidase (Coffea arabica), sequence (Q42656 whole entry, looked up): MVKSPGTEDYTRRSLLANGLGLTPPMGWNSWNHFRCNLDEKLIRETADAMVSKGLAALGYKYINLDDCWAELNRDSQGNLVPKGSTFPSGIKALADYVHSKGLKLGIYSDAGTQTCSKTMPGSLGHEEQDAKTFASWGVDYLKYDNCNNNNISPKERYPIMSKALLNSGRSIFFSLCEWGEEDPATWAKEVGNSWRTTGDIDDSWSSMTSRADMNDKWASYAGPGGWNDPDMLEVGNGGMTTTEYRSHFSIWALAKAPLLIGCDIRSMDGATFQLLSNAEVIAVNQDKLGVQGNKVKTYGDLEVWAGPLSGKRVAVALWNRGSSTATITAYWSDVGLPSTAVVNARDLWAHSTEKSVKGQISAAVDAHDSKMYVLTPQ
Nucleoprotein (Lymphocytic choriomeningitis virus (strain Armstrong)), sequence (P09992 whole entry, looked up): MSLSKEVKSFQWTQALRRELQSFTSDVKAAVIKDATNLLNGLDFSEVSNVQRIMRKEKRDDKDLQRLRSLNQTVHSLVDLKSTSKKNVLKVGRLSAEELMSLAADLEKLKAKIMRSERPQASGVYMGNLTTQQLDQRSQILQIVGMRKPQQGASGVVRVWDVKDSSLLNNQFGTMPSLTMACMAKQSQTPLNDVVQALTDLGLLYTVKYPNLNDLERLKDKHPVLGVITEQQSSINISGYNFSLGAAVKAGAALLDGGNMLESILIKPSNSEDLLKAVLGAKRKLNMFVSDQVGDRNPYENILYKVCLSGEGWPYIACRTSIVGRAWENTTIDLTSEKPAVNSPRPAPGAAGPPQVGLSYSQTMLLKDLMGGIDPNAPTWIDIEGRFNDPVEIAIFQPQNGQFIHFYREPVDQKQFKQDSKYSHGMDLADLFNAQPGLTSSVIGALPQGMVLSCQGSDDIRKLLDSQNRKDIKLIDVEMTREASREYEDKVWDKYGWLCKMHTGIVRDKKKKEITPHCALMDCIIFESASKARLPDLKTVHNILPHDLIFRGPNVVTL

N[C@@H](Cc1ccc(O)c(I)c1)C(=O)O
inactive: [1] | [2] | [3] | [4] | [5] | [6] | [7] | [8]

Cn1cc(C(=O)OCC2CCN(CCNS(C)(=O)=O)CC2)c2ccccc21
inactive: [1] | [2] | [3] | [5] | [6] | [7] | [8]

N.N.O=C(O)C1(C(=O)O)CCC1.[Pt]
inactive: [1] | [2] | [3] | [5] | [6] | [7] | [8]

Nc1nc2c(cnn2CCc2ccccc2)c2nc(-c3ccco3)nn12
inactive: [4] | [5] | [6] | [7] | [8]

N#C/C(=C\c1ccc(O)c(O)c1)C(=O)NCCCc1ccccc1
inactive: [1] | [2] | [3] | [5] | [6] | [7] | [8]
